Compounds without any hit were thinned out: in the full panel of roughly 79,000, 15% have a hit. Active and inactive are the calls of the source. Cut-off read from the data, not from the text of the source: active = growth inhibition above about 70%; inactive = the rest.
Legend:
[1] = NCI Yeast Anticancer Drug Screen. Data for the rad50 strain (AID 155);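 note: 0% = growth of vehicle-only cultures of the same strain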; settings: S. cerevisiae rad50 strain growth inhibition; at 50.0 µM; active compounds read high
Outline: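 Cells are treated with compound, grown, and their growth is then scored against vehicle-only cultures of the same repair-deficient yeast strain.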

[2] = NCI Yeast Anticancer Drug Screen. Data for the mec2-1 strain (AID 157); settings: S. cerevisiae mec2-1 strain, at 50.0 µM, active compounds read high
Outline: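 Test agents were screened against the mec2-1 yeast strain, with defined DNA repair or cell cycle alteration. Growth was scored as inhibition against vehicle-only controls.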

[3] = NCI Yeast Anticancer Drug Screen. Data for the sgs1 mgt1 strain (AID 161);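 note: 0% = growth of cultures given vehicle only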; settings: S. cerevisiae sgs1 mgt1 strain, at 50.0 µM, active compounds read high
Outline: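 Genetically altered yeast, compound exposure, growth inhibition relative to vehicle.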

[4] = NCI Yeast Anticancer Drug Screen. Data for the cln2 rad14 strain (AID 165);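 note: 0% = growth equal to vehicle treated cultures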; settings: S. cerevisiae cln2 rad14 strain, at 50.0 µM, active compounds read high
Outline: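 Growth of compound-exposed yeast (cln2 rad14 genotype) measured and expressed as inhibition relative to vehicle.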

[5] = NCI Yeast Anticancer Drug Screen. Data for the bub3 strain (AID 167); settings: S. cerevisiae bub3 mutant strain, at 50.0 µM, active compounds read high
Outline: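 Part of a panel of yeast mutants defective in DNA damage repair or cell cycle regulation. Each strain is grown with compound, and inhibition is calculated relative to solvent-treated cultures.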

[6] = NCI Yeast Anticancer Drug Screen. Data for the mlh1 rad18 strain (AID 175); settings: S. cerevisiae mlh1 rad18 strain growth inhibition; at 50.0 µM; active compounds read high
Outline: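 In this whole-cell yeast screen, a strain with altered DNA damage repair is challenged with compound, and its growth is measured against matched vehicle-treated controls.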

Measured: growth inhibition

Cc1cc([NH-])c([NH-])cc1C.[Cl][Pt+2][Cl]
inactive: [1] -2.85% | [2] -6.4% | [3] -0.15% | [4] -0.3% | [5] -6.4% | [6] -25.9%

NC(=S)N/N=C\CC(O)(C(F)(F)F)C(F)(F)F
inactive: [1] -16.7% | [2] -19.2% | [3] -7.45% | [4] 0.5% | [5] 7.1% | [6] -2.3%

N#Cc1cn(C2OC(CO)C3OC32)c2ncnc(NC(=O)c3ccccc3)c12 (stereo unspecified)
inactive: [1] 28.9% | [2] 9.1% | [3] 14.7% | [4] 10.3% | [5] -4% | [6] 15.5%

CC[N+](C)(CC)CCOC(=O)c1ccccc1Oc1ccc(C)cc1
inactive: [1] 23.1% | [2] -2.45% | [3] 7.8% | [4] -11.8% | [5] -2.1% | [6] 0.9%

CC(C)C(=O)Nc1cccc([N+](=O)[O-])c1
inactive: [1] -2.1% | [2] -8.75% | [3] 6.75% | [4] -24.6% | [5] -6.85% | [6] -7.6%

O=C(O)COc1ccccc1-c1ccccc1
inactive: [1] -34.4% | [2] -13.7% | [3] -10.6% | [4] -48.5% | [5] 1.55% | [6] -8.6%

O=c1cc(Nc2ccccc2Cl)[nH]c(=O)[nH]1
inactive: [1] 9.8% | [2] 2.2% | [3] -5.15% | [4] -41.8% | [5] -27.4% | [6] -13.2%

C(=C\C(Sc1ccccc1)c1ccccc1)/NNC1=NC(c2ccccc2)C(c2ccccc2)=NN1 (stereo unspecified)
inactive: [1] -22.4% | [2] -8.6% | [3] -42.8% | [4] -4.35% | [5] -19.9% | [6] -3.55%

C=C1C(=O)O[C@@H]2C3=C(C)C(=O)C=C[C@]3(C)CC[C@@H]12
inactive: [1] 5.3% | [2] 9.05% | [3] 8.55% | [4] 0.8% | [5] 6.6% | [6] -14.3%

COc1ccc2[nH]c(-c3cccc(N(C)C)c3)cc(=O)c2c1
inactive: [1] -26.1% | [2] -8.1% | [3] -12.5% | [4] -3.95% | [5] -26% | [6] -70.6%

CN(C)OC(=O)Nc1cccc([N+](=O)[O-])c1
inactive: [1] 19.1% | [2] 13.3% | [3] 14.1% | [4] -82.8% | [5] 4.8% | [6] -2.6%

Nc1c(I)cc(C(=O)O)c(O)c1I
inactive: [1] 2.45% | [2] -26.6% | [3] -15.3% | [4] 4.65% | [5] -5.75% | [6] -9.15%

CS(=O)(=O)OC1CCC2CCCC1(C(=O)O)C2 (stereo unspecified)
inactive: [1] 2.4% | [2] -6.6% | [3] -0.75% | [4] -30% | [5] -5.2% | [6] 9.25%

O=c1[nH]c(=O)n(C2CC(O)C(CO)O2)cc1NN=NCCCc1ccccc1 (stereo unspecified)
inactive: [1] -21.8% | [2] -12.4% | [3] -8.5% | [4] 10.8% | [5] -11.3% | [6] -32.5%

Br[C@H]1CC2CCC1C2 (stereo partly specified)
inactive: [1] 23.1% | [2] -23.9% | [3] 2.9% | [4] 6.9% | [5] -6.1% | [6] 5.65%

Cc1[nH]c2ccccc2c1C1Cc2ccccc2N1C(=O)/C=C/C=C/c1ccccc1 (stereo unspecified)
inactive: [1] 10.4% | [2] 24.7% | [3] -39.4% | [4] 38.5% | [5] 2.2% | [6] 15.2%

Cc1cc(C)c2nccc(/C=C/c3ccc(N(C)C)cc3)c2c1
inactive: [1] -15.3% | [2] 0.4% | [3] -15.5% | [4] -27.2% | [5] -19.4% | [6] -6.95%

O=C(O)c1ccc2c(Cl)ccc3c2c1CC3
inactive: [1] 11.7% | [2] -0.8% | [3] 9.05% | [4] -32.5% | [5] -26.2% | [6] 21.5%

O=c1[nH]ncn2nc3ccccc3c12
inactive: [1] 3% | [2] 10.2% | [3] -2.5% | [4] -53.1% | [5] -1.3% | [6] 8.15%

COc1cc(OC)c(NC(=O)/C=C/c2ccccc2)cc1Cl
inactive: [1] -3.45% | [2] -75.7% | [3] 7.85% | [4] -21.4% | [5] 11.2% | [6] 21%

COC(=O)C1CCC(C)(C(N)=O)C1(C)C (stereo unspecified)
inactive: [1] 16% | [2] 3% | [3] -10.9% | [4] -37.8% | [5] 5.25% | [6] 9.7%

O=C(Nc1ccc(Br)cc1)Oc1ccc(-c2ccccc2)cc1
inactive: [1] 28.9% | [2] 9.15% | [3] 4.6% | [4] 18.1% | [5] 41.8% | [6] 18.4%

CC(=O)C1CCC2C3CC=C4CC(O)CCC4(C)C3CCC12C (stereo unspecified)
inactive: [1] 26.4% | [2] 18.4% | [3] 23.8% | [4] 45.3% | [5] 37% | [6] 46.6%

CCN=C(N)CSS(=O)(=O)O
inactive: [1] -1.9% | [2] -28.1% | [3] -32.8% | [4] -4.6% | [5] -22% | [6] -16.7%

CN1CCN(c2nc3c(c(=O)n(C)c(=O)n3C)n2C)CC1
inactive: [1] -4.9% | [2] 5.35% | [3] -18.8% | [4] -6.1% | [5] -11% | [6] 6.2%

CC(C)[Si]1(C(C)C)OCC2OC(n3c(C(=O)c4ccccc4)cc(=O)[nH]c3=O)CC2O[Si](C(C)C)(C(C)C)O1 (stereo unspecified)
inactive: [1] -2.2% | [2] 5.7% | [3] 17.5% | [4] 24.4% | [5] 17.9% | [6] 6.35%

C=C1C(=O)O[C@@H]2C(=O)[C@@H](C)[C@@H]3C=CC(=O)[C@@]3(C)[C@@H](OC(=O)/C(C)=C\C)[C@H]12
inactive: [1] -2.4% | [2] -14.3% | [3] 8.8% | [4] 10.7% | [5] 7.4% | [6] 27.1%

CCCCNC(=S)N/N=C/c1ccc(OC)cc1
inactive: [1] -10.8% | [2] 1.55% | [3] -1.3% | [4] -41% | [5] -1.85% | [6] -6.45%

COc1cccc2c1C(=O)c1c(OC)c(CBr)cc(OC)c1C2=O
inactive: [1] 37.6% | [2] 9.55% | [3] 15.9% | [4] -36.6% | [5] -7.85% | [6] 15.5%

O=C1CSC(c2cccc(Cl)c2)N1c1ccc(-n2c(-c3ccccc3)nc3ccccc3c2=O)cc1 (stereo unspecified)
inactive: [1] -4.3% | [2] 9.65% | [3] 8.9% | [4] -15.9% | [5] 9.2% | [6] -6.8%

COC(=O)CC1=NNC(=O)C1
inactive: [1] -11.7% | [2] -15.1% | [3] -14% | [4] -18.1% | [5] -7.35% | [6] -19.8%

Cc1ccc(Cc2ccccc2C(=O)O)cc1
inactive: [1] -5.95% | [2] 1.55% | [3] -2.3% | [4] -42.9% | [5] -2.45% | [6] -6.05%

CSc1nc(C)cc(=O)n1C1OC(COC(C)=O)C(OC(C)=O)C(OC(C)=O)C1OC(C)=O (stereo unspecified)
inactive: [1] 20.6% | [2] -13.6% | [3] -7.35% | [4] 16.6% | [5] -30.6% | [6] 32.5%

COC(=O)C1CC(=O)N(C)c2sc(C)c(C)c2C1=O (stereo unspecified)
inactive: [4] 36.5%
active: [1] 83.9% | [2] 94.5% | [3] 89% | [5] 87.7% | [6] 95.7%

O=C(Cn1c(=O)oc2ccc(C(=O)c3ccc(F)cc3)cc21)c1ccc([N+](=O)[O-])cc1
inactive: [1] -13.8% | [2] -36% | [3] -15.6% | [4] -24.6% | [5] -21.6% | [6] -14.8%

O=[N+]([O-])c1ccc(SN2CCCCC2CC2CCCCC2)c([N+](=O)[O-])c1 (stereo unspecified)
inactive: [1] 19.9% | [2] -4.6% | [3] -18.9% | [4] -2.25% | [5] 1.3% | [6] 3.1%

COc1ccc(NC(=O)CSc2nc(C)nc3c2sc(=S)n3-c2ccccc2)cc1
inactive: [1] -16.7% | [2] -4.85% | [3] 2.95% | [4] 2.65% | [5] -3.5% | [6] 4.45%

CC(=O)Oc1ccc2c(=O)c(C(C)=O)coc2c1
inactive: [1] 7.45% | [2] -11.3% | [3] -3.15% | [4] 14.4% | [5] 4.2% | [6] 14.7%

CC(=O)OCC1OC(OCCCc2ccccc2)C(OC(C)=O)C(OC(C)=O)C1OC(C)=O (stereo unspecified)
inactive: [1] 21% | [2] 5.5% | [3] 6.45% | [4] -47.9% | [5] -65.9% | [6] 24.9%

C/C(O)=C(/C=N/C(N)=S)C(N)=O
inactive: [1] -3.05% | [2] 14.2% | [3] 7.1% | [4] 22% | [5] 10.2% | [6] 15.5%

COc1ccc(NC(=O)CN)cc1
inactive: [1] 1.3% | [2] -9.9% | [3] 0.2% | [4] -2.55% | [5] 7.6% | [6] 0.7%

— PubChem BioAssay (NCI)
